Measurements taken from PubChem BioAssay AID1159580 (chemical genetic matrix, 2015).
Out of some 5,500 compounds screened, about 2,000 (36%) were called active. About 18% were inconclusive and are not listed. No stated cut-off is given here; in the data, active means normalized growth mostly below about 0.91 (no sharp cut-off); inconclusive means no clear call, values can overlap the other calls; inactive means mostly above about 0.92. The list shows a part of the results.

Test: chemical genetic growth profiling, strain panel (AID 1159580);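 further: tested at 20 µM; growth read once vehicle control cultures reached saturation at 30 °C; 1 = growth at the plate median or of vehicle wells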
Settings: growth OD

Measured: normalized growth

CO[C@@]12[C@@H]3NC3CN1C1=C(C(=O)C(N)=C(C)C1=O)[C@@H]2COC(N)=O (some centres not stated)
inactive: S. cerevisiae deletion strains, locus YJR075W, strain HOC1, stronger effect = lower value 0.995 | S. cerevisiae deletion strains, locus YKL009W, strain mrt4, stronger effect = lower value 0.964 | S. cerevisiae deletion strains, locus YKL068W, stronger effect = lower value 0.984 | S. cerevisiae deletion strains, locus YKL085W, strain MDH1 (second series), stronger effect = lower value 0.983 | S. cerevisiae deletion strains, locus YKL085W, strain MDH1, stronger effect = lower value 0.983 | S. cerevisiae deletion strains, locus YKL160W, strain elf1, stronger effect = lower value 0.974 | S. cerevisiae deletion strains, locus YKL190W, strain CNB1, stronger effect = lower value 1 | S. cerevisiae deletion strains, locus YKR001C, strain vps1, stronger effect = lower value 0.982 | S. cerevisiae deletion strains, locus YKR026C, strain gcn3, stronger effect = lower value 0.964 | S. cerevisiae deletion strains, locus YKR091W, strain srl3, stronger effect = lower value 0.959 | S. cerevisiae deletion strains, locus YLL001W, strain dnm1, stronger effect = lower value 0.929 | S. cerevisiae deletion strains, locus YLL026W, stronger effect = lower value 0.977 | S. cerevisiae deletion strains, locus YLL041C, strain sdh2, stronger effect = lower value 0.977 | S. cerevisiae deletion strains, locus YLR027C, strain aat2, stronger effect = lower value 0.953 | S. cerevisiae deletion strains, locus YLR039C, strain RIC1, stronger effect = lower value 1.01 | S. cerevisiae deletion strains, locus YLR058C, strain SHM2, stronger effect = lower value 0.999 | S. cerevisiae deletion strains, locus YLR102C, strain apc9, stronger effect = lower value 0.986 | S. cerevisiae deletion strains, locus YLR113W, strain HOG1, stronger effect = lower value 0.973 | S. cerevisiae deletion strains, locus YLR221C, strain rsa3, stronger effect = lower value 1.01 | S. cerevisiae deletion strains, locus YLR258W, strain gsy2, stronger effect = lower value 0.992 | S. cerevisiae deletion strains, locus YLR262C, strain YPT6 (second series), stronger effect = lower value 0.938 | S. cerevisiae deletion strains, locus YLR262C, strain YPT6, stronger effect = lower value 0.947 | S. cerevisiae deletion strains, locus YLR268W, strain sec22, stronger effect = lower value 1.01 | S. cerevisiae deletion strains, locus YLR320W, strain mms22, stronger effect = lower value 1.01 | S. cerevisiae deletion strains, locus YLR330W, strain CHS5, stronger effect = lower value 0.987 | S. cerevisiae deletion strains, locus YLR342W, strain FKS1 (second series), stronger effect = lower value 1 | S. cerevisiae deletion strains, locus YLR342W, strain FKS1, stronger effect = lower value 0.952 | S. cerevisiae deletion strains, locus YLR357W, strain rsc2, stronger effect = lower value 0.961 | S. cerevisiae deletion strains, locus YLR370C, strain arc18, stronger effect = lower value 0.96 | S. cerevisiae deletion strains, locus YLR371W, strain rom2, stronger effect = lower value 0.961 | S. cerevisiae deletion strains, locus YLR384C, strain iki3, stronger effect = lower value 0.953 | S. cerevisiae deletion strains, locus YLR418C, strain cdc73, stronger effect = lower value 1.05 | S. cerevisiae deletion strains, locus YML016C, strain PPZ1, stronger effect = lower value 1 | S. cerevisiae deletion strains, locus YML032C, strain rad52, stronger effect = lower value 0.96 | S. cerevisiae deletion strains, locus YML120C, strain ndi1, stronger effect = lower value 0.94 | S. cerevisiae deletion strains, locus YML124C, strain tub3, stronger effect = lower value 0.979 | S. cerevisiae deletion strains, locus YMR058W, strain fet3, stronger effect = lower value 0.942 | S. cerevisiae deletion strains, locus YMR078C, strain ctf18, stronger effect = lower value 0.975 | S. cerevisiae deletion strains, locus YMR125W, strain sto1, stronger effect = lower value 0.982 | S. cerevisiae deletion strains, locus YMR129W, stronger effect = lower value 0.975 | S. cerevisiae deletion strains, locus YMR205C, strain PFK2, stronger effect = lower value 0.996 | S. cerevisiae deletion strains, locus YMR223W, strain ubp8, stronger effect = lower value 0.977 | S. cerevisiae deletion strains, locus YMR231W, strain pep5, stronger effect = lower value 0.949 | S. cerevisiae deletion strains, locus YMR263W, strain SAP30, stronger effect = lower value 1.01 | S. cerevisiae deletion strains, locus YMR307W, strain GAS1, stronger effect = lower value 1.02 | S. cerevisiae deletion strains, locus YNL067W, strain RPL9B, stronger effect = lower value 1.02 | S. cerevisiae deletion strains, locus YNL071W, strain lat1, stronger effect = lower value 0.971 | S. cerevisiae deletion strains, locus YNL128W, strain TEP1, stronger effect = lower value 1 | S. cerevisiae deletion strains, locus YNL153C, strain GIM3, stronger effect = lower value 1.03 | S. cerevisiae deletion strains, locus YNL183C, strain NPR1, stronger effect = lower value 0.94 | S. cerevisiae deletion strains, locus YNL209W, strain ssb2, stronger effect = lower value 0.972 | S. cerevisiae deletion strains, locus YNL233W, strain BNI4, stronger effect = lower value 1.05 | S. cerevisiae deletion strains, locus YNL248C, strain rpa49, stronger effect = lower value 0.99 | S. cerevisiae deletion strains, locus YNL250W, strain rad50, stronger effect = lower value 0.975 | S. cerevisiae deletion strains, locus YNL271C, strain bni1, stronger effect = lower value 0.979 | S. cerevisiae deletion strains, locus YNL298W, strain CLA4, stronger effect = lower value 0.978 | S. cerevisiae deletion strains, locus YNL307C, strain MCK1, stronger effect = lower value 0.979 | S. cerevisiae deletion strains, locus YNL322C, strain KRE1 (second series), stronger effect = lower value 0.945 | S. cerevisiae deletion strains, locus YNL322C, strain KRE1, stronger effect = lower value 0.997 | S. cerevisiae deletion strains, locus YNR049C, strain mso1, stronger effect = lower value 0.978 | S. cerevisiae deletion strains, locus YNR052C, strain pop2, stronger effect = lower value 0.96 | S. cerevisiae deletion strains, locus YOL006C, strain TOP1, stronger effect = lower value 1.04 | S. cerevisiae deletion strains, locus YOL012C, strain htz1 0.963 | S. cerevisiae deletion strains, locus YOL147C, strain pex11, stronger effect = lower value 0.984 | S. cerevisiae deletion strains, locus YOR001W, strain rrp6, stronger effect = lower value 0.946 | S. cerevisiae deletion strains, locus YOR061W, strain CKA2, stronger effect = lower value 1.01 | S. cerevisiae deletion strains, locus YOR069W, strain VPS5, stronger effect = lower value 1 | S. cerevisiae deletion strains, locus YOR070C, strain gyp1, stronger effect = lower value 0.993 | S. cerevisiae deletion strains, locus YOR080W, strain dia2, stronger effect = lower value 0.968 | S. cerevisiae deletion strains, locus YOR083W, strain WHI5, stronger effect = lower value 0.94 | S. cerevisiae deletion strains, locus YOR106W, strain vam3, stronger effect = lower value 0.929 | S. cerevisiae deletion strains, locus YOR136W, strain idh2, stronger effect = lower value 0.981 | S. cerevisiae deletion strains, locus YOR144C, strain elg1, stronger effect = lower value 0.985 | S. cerevisiae deletion strains, locus YOR184W, strain ser1, stronger effect = lower value 0.948 | S. cerevisiae deletion strains, locus YOR231W, strain MKK1, stronger effect = lower value 0.982 | S. cerevisiae deletion strains, locus YOR265W, strain rbl2, stronger effect = lower value 0.963 | S. cerevisiae deletion strains, locus YOR270C, strain vph1, stronger effect = lower value 1 | S. cerevisiae deletion strains, locus YOR290C, strain snf2, stronger effect = lower value 0.998 | S. cerevisiae deletion strains, locus YOR316C, strain cot1, stronger effect = lower value 0.994 | S. cerevisiae deletion strains, locus YPL051W, strain arl3, stronger effect = lower value 0.985 | S. cerevisiae deletion strains, locus YPL055C, strain LGE1, stronger effect = lower value 1.02 | S. cerevisiae deletion strains, locus YPL078C, strain atp4, stronger effect = lower value 0.921 | S. cerevisiae deletion strains, locus YPL106C, strain sse1, stronger effect = lower value 0.951 | S. cerevisiae deletion strains, locus YPL240C, strain hsp82, stronger effect = lower value 0.979 | S. cerevisiae deletion strains, locus YPL241C, strain CIN2, stronger effect = lower value 0.998 | S. cerevisiae deletion strains, locus YPL256C, strain CLN2, stronger effect = lower value 0.971 | S. cerevisiae deletion strains, locus YPR119W, strain clb2, stronger effect = lower value 0.995 | S. cerevisiae deletion strains, locus YPR141C, strain kar3, stronger effect = lower value 0.983 | S. cerevisiae deletion strains, locus YPR163C, strain tif3, stronger effect = lower value 0.966 | S. cerevisiae deletion strains, locus YPR167C, strain met16, stronger effect = lower value 0.987 | S. cerevisiae deletion strains, strain wtn01, stronger effect = lower value 1.02 | S. cerevisiae strains, strain wild type, stronger effect = lower value 0.997
